From PubChem BioAssay (EPA / NIEHS) come the findings set out here.

Activity calls are given as the source filed them. The calls were made as follows: active = hit-call score of the fitted dose curve at least 0.9, where 1 is the maximum; inactive = score below 0.9.

The experiment can be described thus: ATG_TA_CIS: Attagene CIS-FACTORIAL HepG2 Assay for human TA Basal Promoter (AID 2282964). Conditions: HepG2 Attagene CIS-factorial TA basal promoter reporter; actives raise or lower the signal. The method, then: ATG_CIS is a cell-based, multiplexed-readout assay that uses HepG2, a human liver cell line, with measurements taken at 24 hours after chemical dosing in a 24-well plate.ATG_TA_CIS is one of 52 assay component(s) measured or calculated from the ATG_CIS assay. It is designed to make measurements of mRNA induction, a form of inducible reporter, as detected with fluorescence intensity signals by Reverse transcription polymerase chain reaction (RT-PCR) and Capillary electrophoresis technology.Data from the assay component ATG_TA_CIS was analyzed into 1 assay endpoint. This assay endpoint, ATG_TA_CIS, was analyzed with bidirectional fitting relative to DMSO as the negative control and baseline of activity. Using a type of inducible reporter, measures of mRNA for gain or loss-of-signal activity can be used to understand the background control at the transcription factor-level as they relate to the gene . Furthermore, this assay endpoint can be referred to as a secondary readout, because this assay has produced multiple assay endpoints where this one serves a background control function. To generalize the intended target to other relatable targets, this assay endpoint is annotated to the background measurement intended target family, where the subfamily is internal marker.
Human liver HepG2 cells are transiently transfected with multiple reporter transcription units (MRTUs) in 6-well plates using FuGene 6 reagent (Roche; 3 ml FuGene/1 mg DNA). The MRTU constructs are regulated by a cis-regulating element (promoter). […] A major difference between the CIS and TRANS system is that in CIS activities of endogenous TFs are measured, whereas the TRANS assay evaluates changes in activities of exogenous, chimeric NR-Gal4 proteins. […] At the end of 24 hour incubation, total RNA was isolated using TriZol reagent (Invitrogen). The isolated RNA is then reverse-transcribed using oligo(dT) primer and Mo-MLV reverse transcriptase (Invitrogen) with DNAse I (Ambion) treatment for 30 min. The one-tenth of the produced cDNA was amplified by PCR using Taq DNA polymerase (Invitrogen) and two reporter sequence-specific primers. The PCR products were fluorescently labeled by primer extension with 6-arboxyfluorescein (6-FAM) 5'-labeled reporter sequence-specific primer (2 min at 95 C, 20 s at 68 C and 10 min at 72 C) and these products were digested with 5U of HpaI (New England Biolabs) for 2h at 37 C. The fragments were purified using Qiaquick PCR columns (Qiagen), analyzed on an ABI 3130xL genetic analyzer (Applied Biosystems) with peak positions identified by using a set of X-rhodamine (ROX)-labeled MapMarker1000 molecular weight standards (BioVentures). The raw capillary electrophoresis data was processed using Attagraph software (Attagene).
With `NC(N)=O`, the compound was classed as inactive.

On to `O=C(O)CO`, for which the compound was called inactive.

In the case of `CC(C)C(=O)Nc1ccc([N+](=O)[O-])c(C(F)(F)F)c1`, the compound was classed as inactive.

For the compound `CCc1ccc(O)c(C(C)(C)C)c1`, the result was inactive.

On to `CC[C@H](C)C(=O)O[C@H]1C[C@H](O)C=C2C=C[C@H](C)[C@H](CC[C@@H](O)C[C@@H](O)CC(=O)O)[C@H]21`, for which the result was inactive.

For `COCc1nnc(-c2ccc[n+]([O-])c2)n1-c1c(Cl)c(Cl)cc2[nH]c(=O)c(=O)[nH]c12`, the result was inactive.

`COc1cc2c(c(OC)c1OC)-c1ccc(OC)c(=O)cc1[C@@H](NC(C)=O)CC2`: the compound was called inactive.

For `NC(=O)N1c2ccccc2C=Cc2ccccc21`, the compound was called inactive.

For the compound `Cc1nccn1-c1ccc(Sc2cccc(C3(C(N)=O)CCOCC3)c2)cc1`, the outcome was inactive.

With `CC(C)CCCCCCOC(=O)C1CCCCC1C(=O)OCCCCCCC(C)C` (stereo not given), the call was inactive.

On to `COS(C)(=O)=O`, for which the compound was classed as inactive.

Regarding `OC(CCl)CCl`, the compound was called inactive.

On to `CCCc1ccccc1`, for which the result was inactive.

Regarding `NC(=O)N(O)[C@@H]1COc2cc(OCc3ccccc3)ccc21`, the call was inactive.

For the compound `CCOc1ccc2[nH]cc(C(=O)NCc3ccccc3)c(=O)c2n1`, the outcome was inactive.

Regarding `OCCC(F)(F)C(F)(F)C(F)(F)C(F)(F)F`, the outcome was inactive.

Consider `CCCCCCCC1CCC(=O)O1` (stereo not given), for which the compound was called inactive.

In the case of `CC(=O)c1ccccc1`, the call was inactive.

On to `FC(F)(F)COC(OCC(F)(F)F)OCC(F)(F)F`, for which the call was inactive.

Turning to `CCCCCCCCCCCCCCO`, the compound was classed as inactive.

As to `O=C(O)c1cccc(C[C@@H]2COc3ccc(OCc4nc5cc(F)ccc5s4)cc3[C@@H]2O)c1`, the compound was classed as inactive.

For the compound `c1ccc2cc3ccccc3cc2c1`, the compound was classed as inactive.

On to `COc1cc(C(C)C)c2c(c1)S(=O)(=O)N(COc1cc(=O)n3cccc(OCCN4CCCCC4)c3n1)C2=O`, for which the result was inactive.

As to `O=c1[nH]cnc2c1ncn2[C@H]1CC[C@@H](CO)O1`, the compound was classed as inactive.

As for `Cc1cccc(O)c1C`, the outcome was inactive.

`CCCCCCCCCCCCCCCCOS(=O)(=O)O`: the compound was classed as inactive.

Consider `NNC(=O)c1ccncc1`, for which the compound was classed as inactive.

In the case of `CCCCC(CC)C(=O)OCCOCCOCCOC(=O)C(CC)CCCC` (stereo not given), the result was inactive.

Regarding `CCCCOC(=O)c1ccccc1`, the call was inactive.

With `C=CCc1cc(S(=O)(=O)c2ccc(O)c(CC=C)c2)ccc1O`, the AC50 is 33.4 µM (active).

On to `O=C(N[C@H](CO)[C@H](O)c1ccc([N+](=O)[O-])cc1)C(Cl)Cl`, for which the compound was called inactive.

As for `C[C@@H](Oc1ccc(CNC(=O)c2cccnc2Oc2ccc3c(c2)OCO3)c(F)c1)C(=O)O`, the compound was called inactive.

Turning to `c1ccc2c(c1)-c1cccc3c1c-2cc1ccccc13`, the compound was classed as inactive.

As to `c1ccc2ncccc2c1`, the result was inactive.

With `Cc1ccc(S(=O)(=O)NC(=O)NN2CCCCCC2)cc1`, the compound was classed as inactive.

Regarding `NCC(F)(F)C(F)(F)C(F)(F)C(F)(F)F`, the outcome was inactive.

Regarding `OCCOCCOCCO`, the outcome was inactive.

As to `Cc1ncc([C@@H](CCCCCCc2ccc3c(n2)NCCC3)CC(=O)O)cn1`, the result was inactive.

As to `O=C(NO)C1(NS(=O)(=O)c2ccc(Oc3ccc(F)cc3)cc2)CCOCC1`, the result was inactive.

Consider `CCCOc1ccc(S(=O)(=O)N2CCN(CC)CC2)cc1-c1nc2c(CC)n(Cc3ccccn3)nc2c(=O)[nH]1`, for which the call was inactive.
